Screening results from PubChem BioAssay.
ClpP mod: qHTS Assay for Activators of ClpP; ATP-dependent Clp protease proteolytic subunit (Bacillus subtilis (strain 168)), P80244; Potency, µM (titrated, usually from 57.5 µM); purified B. subtilis ClpP, FRET peptide cleavage, 20 min; AID 651965, 2013; 1.9% of 340,000 active; active means well fitted falling curve with a large enough effect; inconclusive means small, poorly fitted or top-dose-only effect; inactive means no such curve, though single readings can be large or run the other way; further: the source files actives as falling curves though it sought activators and does not explain the sign; nearly all actives have a fitted effect of over 65% in size
Target sequence (P80244 whole entry, looked up): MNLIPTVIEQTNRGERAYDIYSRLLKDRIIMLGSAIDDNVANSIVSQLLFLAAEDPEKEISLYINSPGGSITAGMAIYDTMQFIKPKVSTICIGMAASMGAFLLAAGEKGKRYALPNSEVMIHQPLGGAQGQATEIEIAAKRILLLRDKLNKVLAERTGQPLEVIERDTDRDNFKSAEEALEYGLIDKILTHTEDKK
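Buffer: 100 mM Tris/HCl pH8, 100 mM KCl, 0.05% low protease BSA, 2.5% glycerol, 0.01% Tween-20. ClpP 10 microg/mL final; 20 min RT; delta FRET normalized to ADEP and DMSO controls.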
Nrf2 activator: qHTS of Nrf2 Activators. AREc32 ARE-luciferase reporter (MCF7-derived line), luminescence, 24 h. Potency, µM (series often up to 46.1 µM), usual class: activators. 0.31% of 410,000 active. AID 624171, 2012; further: nearly all actives have a fitted effect of over 65% in size
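Nrf2 activation is followed as ARE-luciferase induction in the AREc32 line after one day of compound treatment; luminescence is read with Steady-Glo.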
miR-21 act: qHTS Assay for Modulators of miRNAs and/orActivators of miR-21. 340,000 tested, under 10 active. AID 2288, 2010. HeLa miR-21 FLuc reporter, luciferase, 48 h. Potency, µM (highest dose often 38.3 µM), most hits filed as activators;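 further: miR-21 action dims this reporter so a rising signal means less miR-21 action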
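Using DMEM plus 10% FBS, HeLa miR-21-FLuc cells are incubated with test compounds (final up to about 40uM) for 48 hours; firefly luciferase signal is then imaged following reagent-mediated lysis.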
IL2 activator: qHTS of IL-2 Activators | IL-2 activation reporter assay, cell-based qHTS; stimulated with anti-CD3/CD4/CD28 beads; in transgenic mouse T cells | activation, % (series mostly up to about 46 µM) | 0.065% of 360,000 active; in the data active means activation above about 50%; inconclusive means mostly about 30% to 49%
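Readout: EGFP and DsRed signals by fluorescent plate cytometry. Unstimulated transgenic mouse T cells received compound 60 min before antibody-bead stimulation, then incubated 18 h at 37 degrees C.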
A549 tox: Nrf2 qHTS screen for inhibitors: counterscreen for cytotoxicity; A549 ARE-Fluc cells, CellTiter-Fluor viability, 18-24 h; Potency, µM (series often up to 46 µM), hits mostly inhibitors; 0.16% of 390,000 active; AID 504648, 2011
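A549 ARE_Fluc cells in 5% FBS OPTI-MEM were exposed to compounds in concentration-response for 18-24 h at 37 deg C. Viability was read by CellTiter-Fluor fluorescence (Ex 405/Em 525) after 30 min, before the luciferase read.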
Nrf2 inh: Nrf2 qHTS screen for inhibitors. A549 ARE-Fluc reporter, luciferase luminescence, 18-24 h. Potency, µM (series often up to 46 µM), most hits filed as inhibitors. 2.1% of 360,000 active. AID 504444, 2011; further: nearly all actives have a fitted effect of over 60% in size
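Reporter: ARE-Fluc in A549. Exposure: 18-24 h, 37 °C, 5% CO2, 5% FBS OPTI-MEM. Readouts: fluorescent cytotoxicity (CellTiter-Fluor), then luminescent Nrf2 signal after BugLite.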
Each line names hits and unclear results; the compound was inactive in the other large screens; ! = not active in a repeat. Only some compounds are listed: those with a hit (about 3.7% of all), similar ones and a draw of the others. Unless noted, the call rests on the fitted dose curve; in most records, active means well fitted curve in the direction sought with a large enough effect; inconclusive means small, poorly fitted or top-dose-only effect, or another doubt; inactive means no such curve, though single readings can be large; an effect the other way counts as inactive or inconclusive.

O=c1oc2ccccc2cc1-c1cn2ccccc2n1	miR-21 act inconclusive, Nrf2 inh inconclusive (no result: ClpP mod)
CN(Cc1nccn1C)C(=O)c1cc(COc2ccc3ncccc3c2)on1	Nrf2 inh 21µM
Cn1c(C(=O)NCc2ccco2)cc2c(=O)[nH]c3ccccc3c21	ClpP mod 28µM, Nrf2 inh inconclusive
Cc1ccc(COC(=O)c2cc(S(=O)(=O)N3CCOCC3)ccc2C)cc1	Nrf2 inh 16.4µM (no result: miR-21 act)
CCNC(=O)/C(C#N)=C/c1c(N2CCN(c3ccccc3)CC2)nc2c(C)cccn2c1=O	none
O=C(Nc1ccncc1)c1cccc(S(=O)(=O)N2CCCC2)c1	Nrf2 inh 8.2µM
O=C(CCl)N1c2ccccc2SCC1c1ccccc1 (stereo unspecified)	miR-21 act inconclusive, A549 tox inconclusive, Nrf2 inh 26µM
CC(C)(C)CC(C)(C)NC(=O)CSCC(=O)Nc1ccc2ccccc2c1	A549 tox inconclusive, Nrf2 inh 16µM
OC1CCCN(c2c3c(nc4cc(-c5cccc(Cl)c5)nn24)CCC3)C1 (stereo unspecified)	Nrf2 inh 4.6µM
Fc1cc(F)cc(Nc2nc(NC3CCCC3)nc(C3CO3)n2)c1 (stereo unspecified)	none (no result: ClpP mod, Nrf2 activator, miR-21 act, IL2 activator)
O=[N+]([O-])c1cc(C=NN2CCCCCC2)ccc1Cl	ClpP mod 28µM, Nrf2 inh inconclusive (no result: miR-21 act)
CCOC(=O)CC(=O)CSc1nc(-c2ccc3c(c2)OCO3)cc(C(F)(F)F)c1C#N	ClpP mod 20µM, IL2 activator inconclusive (no result: Nrf2 inh)
Cc1cc2c(cc1S(=O)(=O)N1CCN(c3cccc(C)c3C)CC1)OCCN2C	ClpP mod 28µM, Nrf2 inh inconclusive
Cc1ccc(CNC(=O)CCS(=O)(=O)c2cc3c(cc2Cl)NC(=O)CO3)cc1	Nrf2 inh 26µM!
O=C(NCCCN1CCCC1=O)C1CCN(S(=O)(=O)c2ccccc2)CC1	none (no result: miR-21 act)
Cc1ccc(S(=O)(=O)N2CCOC2CNC(=O)C(=O)NCCCc2ccccc2)cc1 (stereo unspecified)	miR-21 act inconclusive, Nrf2 inh 20.6µM
O=C(CSc1ccc2ccccc2c1)Nc1ccncc1	Nrf2 inh 7.3µM
COc1cc2nc(N3CCCCC3)nc(NC3CC3)c2cc1OC	none (no result: Nrf2 activator, miR-21 act, IL2 activator, A549 tox, Nrf2 inh)
O=c1[nH]c(SCc2ccc(Br)cc2)nc2c1CCCC2	none (no result: IL2 activator)
COc1ccc(C2Nc3ccc(Cl)cc3C(=O)N2Cc2ccccc2)cc1COc1ccc(NC(C)=O)cc1 (stereo unspecified)	Nrf2 inh inconclusive (no result: ClpP mod, Nrf2 activator, miR-21 act, IL2 activator)
Cn1ncc(Cl)c1C(=O)N1CCN(c2ccc(Cl)c(Cl)c2)CC1	ClpP mod 16µM, Nrf2 inh inconclusive
CC1CCCCN1S(=O)(=O)c1ccc(C(=O)Nc2nnc(C3CC3)o2)cc1 (stereo unspecified)	Nrf2 inh 13µM
CCS(=O)(=O)Nc1c(C(=O)O)[nH]c2ccccc12	ClpP mod 22µM
OC1CCN(c2cc(-c3ccccc3)nc3cc(-c4ccc(F)cc4)nn23)CC1	none (no result: ClpP mod)
O=C(Nc1nnc(C2CC2)o1)c1ccc(S(=O)(=O)N2CCCCC2)cc1	Nrf2 inh inconclusive
Cc1ccc(N2CCN(C(=O)CCS(=O)(=O)c3cc4c(cc3Cl)NC(=O)CO4)CC2)c(C)c1	Nrf2 inh 26µM (no result: IL2 activator)
CCc1cc2c(=O)c(-c3cnn(-c4ccccc4)c3)coc2c(CN2CCOCC2)c1O	ClpP mod inconclusive
Cc1ccc(Cl)cc1N1CCN(C(=O)Cn2nc(C)n3c(cc4sccc43)c2=O)CC1	Nrf2 inh inconclusive (no result: IL2 activator)
CCN1CCN(c2ccc(NC(=O)c3cccc(S(=O)(=O)N4CCCC4)c3)cc2)CC1	none (no result: miR-21 act)
Oc1ccc(N2CCN(c3ncnc4sc5c(c34)CCC5)CC2)cc1	Nrf2 inh 15µM
CCCn1c(=O)[nH]c(=O)c2c1nc(-c1ccc3c(c1)OCCO3)n2CCN1CCOCC1	ClpP mod 32µM
CN1CCc2c(sc(NC(=O)c3ccco3)c2C(N)=O)C1	none
O=c1c(S(=O)(=O)c2ccccc2)cn(Cc2cccc(F)c2)c2cc(N3CCOCC3)c(F)cc12	ClpP mod 28.2µM, Nrf2 inh inconclusive (no result: IL2 activator)
O=C(NCCc1ccccc1)C(=O)NCC(c1cccnc1)N1CCN(c2ccccc2F)CC1 (stereo unspecified)	none (no result: IL2 activator)
CCCOC(=O)c1c(-c2ccccc2)c(-c2ccccc2)nn(C)c1=O	miR-21 act inconclusive (no result: IL2 activator)
O=C(Nc1ccncc1)c1cccc(S(=O)(=O)N2CCOCC2)c1	none (no result: miR-21 act)
O=C(CCSc1nnc(-c2ccncc2)o1)Nc1cccc(Cl)c1	Nrf2 inh 21µM (no result: ClpP mod)
O=[N+]([O-])c1cc(/C=N/N2CCCCC2)ccc1Cl	Nrf2 inh inconclusive (no result: ClpP mod)
O=C(Cc1ccc([N+](=O)[O-])cc1)N1CCN(c2ccc([N+](=O)[O-])cc2)CC1	Nrf2 inh inconclusive
Brc1ccc(/C=N/Nc2ccccn2)cc1	Nrf2 activator 13µM, Nrf2 inh inconclusive (no result: ClpP mod)
CCC(CO)NC(=O)C(=O)Nc1c2c(nn1-c1ccc(F)cc1)CSC2 (stereo unspecified)	none (no result: IL2 activator, Nrf2 inh)
Cc1ccccc1OCCOC(=O)c1cc(S(=O)(=O)N2CCCCC2)ccc1N1CCOCC1	Nrf2 inh 16.4µM (no result: miR-21 act)
COc1cc(OC)c2c(OC)cccc2n1	ClpP mod 18µM
OCc1cn(-c2ccccc2)nc1-c1ccc(-c2nn(-c3ccccc3)cc2CO)cc1	ClpP mod 28µM (no result: Nrf2 inh)
COc1cc(/C=C2\SC(=O)N(c3cccc(Cl)c3)C2=O)cc([N+](=O)[O-])c1O	A549 tox 13µM, Nrf2 inh inconclusive (no result: ClpP mod)
CCc1cc2c(-c3ccccc3)cc(=O)oc2cc1OC(C)C(C)=O (stereo unspecified)	Nrf2 inh 6.5µM
CCCOc1ccc(C2C(=O)N(C3CCC(C)CC3)CC(=O)N2CCc2ccccc2)cc1OC (stereo unspecified)	none (no result: IL2 activator, Nrf2 inh)
Cc1c(N=Cc2ccco2)c(=O)n(-c2ccccc2)n1C	none (no result: Nrf2 inh)
CN1CCCC1=Nc1ccccc1	none (no result: miR-21 act, A549 tox, Nrf2 inh)
S=C(N/N=C/c1ccco1)NC1CC2CCC1C2 (stereo unspecified)	Nrf2 activator 13µM, Nrf2 inh inconclusive
O=C(Nc1cccc(S(=O)(=O)NC2=NCCC2)c1)c1cc(-c2ccco2)nc2ccccc12	Nrf2 activator 10µM, A549 tox inconclusive (no result: ClpP mod)
CC(=O)N(CC(=O)O)c1ccccc1	ClpP mod 18µM
CCOC(=O)c1cc(-c2ccc(OC)cc2)n(CCC(=O)Nc2nc3ccc(OCC)cc3s2)c1C	none (no result: IL2 activator, Nrf2 inh)
CCN(C(=O)N(CC)c1ccccc1)c1ccccc1	none (no result: miR-21 act)
